In PubChem BioAssay (NCI):
About 79,000 compounds went through this panel and 15% of them were active in at least one assay; those are over-represented in the sample as a whole. Active and inactive are the calls of the source. Cut-off read from the data, not from the text of the source: active = growth inhibition above about 70%; inactive = the rest.

Experiments:
[1] = NCI Yeast Anticancer Drug Screen. Data for the rad52 strain (AID 147);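 note: 0% = growth of vehicle-treated control cultures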; conditions: S. cerevisiae rad52 mutant growth inhibition, hits give high values
Method in brief: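 The repair-mutant yeast strain was incubated with compounds, then growth was read and inhibition derived relative to vehicle.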

[2] = NCI Yeast Anticancer Drug Screen. Data for the wt1 strain (AID 149);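 note: 0% = growth of vehicle-treated wt1 cultures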; conditions: S. cerevisiae wt1 strain (SPY 50644) growth inhibition, hits give high values
Method in brief: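 Compounds are added to wt1 yeast cultures. Growth is then measured. Inhibition is expressed relative to vehicle-treated controls.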

[3] = NCI Yeast Anticancer Drug Screen. Data for the rad50EPP+ strain (AID 151);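 note: 0% = growth of vehicle-treated control cultures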; conditions: S. cerevisiae rad50 mutant strain, hits give high values
Method in brief: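 Vehicle-normalised growth inhibition; rad50EPP+ yeast strain, altered in DNA damage repair, compound-treated.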

[4] = NCI Yeast Anticancer Drug Screen. Data for the mgt1 strain (AID 153); conditions: S. cerevisiae mgt1 mutant growth inhibition, hits give high values
Method in brief: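 Vehicle-normalized growth inhibition is determined in mgt1 yeast, a strain selected for a defined alteration in DNA repair or cell cycle control.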

[5] = NCI Yeast Anticancer Drug Screen. Data for the rad50 strain (AID 155);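 note: 0% = growth of vehicle-only cultures of the same strain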; conditions: S. cerevisiae rad50 strain growth inhibition, hits give high values
Method in brief: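 Inhibition values express reduced yeast growth in compound-treated cultures relative to vehicle-treated controls.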

[6] = NCI Yeast Anticancer Drug Screen. Data for the mec2-1 strain (AID 157); conditions: S. cerevisiae mec2-1 strain, hits give high values
Method in brief: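 Mutant yeast (mec2-1) grown with compound; growth inhibition relative to vehicle control reported.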

[7] = NCI Yeast Anticancer Drug Screen. Data for the rad14 strain (AID 159);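 note: 0% = growth of vehicle-treated control cultures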; conditions: S. cerevisiae rad14 strain growth inhibition, hits give high values
Method in brief: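 A mutant yeast strain defective in DNA damage repair is treated with compound; inhibition of its growth is scored against untreated, vehicle-exposed cultures.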

[8] = NCI Yeast Anticancer Drug Screen. Data for the sgs1 mgt1 strain (AID 161);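 note: 0% = growth of cultures given vehicle only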; conditions: S. cerevisiae sgs1 mgt1 strain, hits give high values
Method in brief: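 Percent growth inhibition was derived by comparing compound-exposed mutant yeast with vehicle-exposed cultures. The strain carries alterations in DNA damage repair.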

[9] = NCI Yeast Anticancer Drug Screen. Data for the CLN2oe strain (AID 163);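 note: 0% = growth of vehicle-only control cultures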; conditions: S. cerevisiae CLN2oe strain, hits give high values
Method in brief: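 Compounds are applied to yeast harbouring a defined cell-cycle control change; reduced growth compared with vehicle-treated controls gives the value.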

[10] = NCI Yeast Anticancer Drug Screen. Data for the cln2 rad14 strain (AID 165);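 note: 0% = growth equal to vehicle treated cultures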; conditions: S. cerevisiae cln2 rad14 strain, hits give high values
Method in brief: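 Readout is yeast growth inhibition versus vehicle-treated controls, using a strain with cln2 and rad14 alterations exposed to compound.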

[11] = NCI Yeast Anticancer Drug Screen. Data for the bub3 strain (AID 167); conditions: S. cerevisiae bub3 mutant strain, hits give high values
Method in brief: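 Steps: expose the mutant yeast strain to compound; grow alongside vehicle-treated cultures; measure growth; express inhibition against the vehicle cultures.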

[12] = NCI Yeast Anticancer Drug Screen. Data for the wt2 strain (AID 169);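 note: 0% = growth of vehicle-treated yeast cultures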; conditions: S. cerevisiae wt2 strain growth inhibition, hits give high values
Method in brief: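 Against vehicle-treated controls, the growth of yeast exposed to each compound was compared, and the inhibition was recorded.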

[13] = NCI Yeast Anticancer Drug Screen. Data for the sgs1 strain (AID 173);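 note: 0% = growth of vehicle-only control cultures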; conditions: S. cerevisiae sgs1 mutant, hits give high values
Method in brief: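 Each compound was added to cultures of the altered yeast strain. Growth was recorded, and inhibition was derived by comparison with vehicle controls.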

[14] = NCI Yeast Anticancer Drug Screen. Data for the mlh1 rad18 strain (AID 175); conditions: S. cerevisiae mlh1 rad18 strain growth inhibition, hits give high values
Method in brief: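 Genetically defined yeast (DNA repair-deficient) exposed to compounds; growth inhibition determined relative to vehicle.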

[15] = NCI Yeast Anticancer Drug Screen. Data for the rad18 strain (AID 177); conditions: S. cerevisiae rad18 mutant growth inhibition, hits give high values
Method in brief: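 Vehicle-treated cultures served as the baseline for scoring compound-induced growth inhibition in DNA-repair-mutant yeast.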

[16] = at 5.0 µM (retest, dose inferred, filed as 0.5)
[17] = at 50.0 µM (retest, dose inferred, filed as 5.0)

Measured: growth inhibition

Cc1ccc(Cl)c2[nH]c(-c3ccccc3)cc(=O)c12
active: [11]; [17] 93% | [11]; at 50.0 µM 72% | [14]; [17] 94%
inactive: [1]; at 1.2 µM -1% | [1]; at 3.7 µM -1% | [1]; at 11.0 µM 1% | [1]; at 33.0 µM 2% | [1]; at 100.0 µM 3% | [2]; at 1.2 µM -3% | [2]; at 3.7 µM -3% | [2]; at 11.0 µM -4% | [2]; at 33.0 µM -2% | [2]; at 100.0 µM 0% | [3]; at 1.2 µM 1% | [3]; at 3.7 µM 2% | [3]; at 11.0 µM 6% | [3]; at 33.0 µM 9% | [3]; at 100.0 µM 6% | [4]; at 1.2 µM -5% | [4]; at 3.7 µM -3% | [4]; at 11.0 µM 19% | [4]; at 33.0 µM -25% | [4]; at 100.0 µM -4% | [5]; at 1.2 µM -1% | [5]; at 3.7 µM 0% | [5]; [16] -10% | [5]; at 11.0 µM -29% | [5]; at 33.0 µM 0% | [5]; [17] 13% | [5]; at 50.0 µM 29.2% | [5]; at 100.0 µM 0% | [6]; at 1.2 µM 0% | [6]; at 3.7 µM -3% | [6]; [16] -11% | [6]; at 11.0 µM 0% | [6]; at 33.0 µM -2% | [6]; [17] 10% | [6]; at 50.0 µM 40.6% | [6]; at 100.0 µM 0% | [7]; at 1.2 µM -2% | [7]; at 3.7 µM -6% | [7]; at 11.0 µM -2% | [7]; at 33.0 µM -12% | [7]; at 100.0 µM 1% | [8]; [16] -28% | [8]; [17] 12% | [8]; at 50.0 µM 55.5% | [9]; at 1.2 µM 0% | [9]; at 3.7 µM -5% | [9]; at 11.0 µM -1% | [9]; at 33.0 µM -5% | [9]; at 100.0 µM 1% | [10]; [16] -9% | [10]; [17] -2% | [10]; at 50.0 µM 13.4% | [11]; at 1.2 µM -2% | [11]; at 3.7 µM -2% | [11]; [16] -17% | [11]; at 11.0 µM 7% | [11]; at 33.0 µM 0% | [11]; at 100.0 µM 2% | [12]; at 1.2 µM -2% | [12]; at 3.7 µM -1% | [12]; at 11.0 µM -1% | [12]; at 33.0 µM -1% | [12]; at 100.0 µM -1% | [13]; at 1.2 µM -3% | [13]; at 3.7 µM -4% | [13]; at 11.0 µM -4% | [13]; at 33.0 µM -3% | [13]; at 100.0 µM 0% | [14]; [16] -18% | [14]; at 50.0 µM 62.8% | [15]; at 1.2 µM -5% | [15]; at 3.7 µM -1% | [15]; at 11.0 µM -6% | [15]; at 33.0 µM -24% | [15]; at 100.0 µM 14%

C[CH2][Sn]([CH2]C)([O]C(=O)C(OC(C)=O)c1ccccc1)[O]C(=O)C(OC(C)=O)c1ccccc1 (stereo unspecified)
inactive: [1]; at 1.2 µM 3% | [1]; at 3.7 µM 3% | [1]; at 11.0 µM 15% | [2]; at 1.2 µM 0% | [2]; at 3.7 µM 0% | [2]; at 11.0 µM 5% | [2]; at 33.0 µM 47% | [3]; at 1.2 µM 0% | [3]; at 3.7 µM 2% | [3]; at 11.0 µM 7% | [3]; at 33.0 µM 9% | [3]; at 100.0 µM 9% | [4]; at 1.2 µM 0% | [4]; at 3.7 µM 0% | [4]; at 11.0 µM 4% | [4]; at 33.0 µM 49% | [5]; at 1.2 µM -4% | [5]; at 3.7 µM 4% | [5]; [16] 13% | [5]; at 11.0 µM -2% | [5]; at 33.0 µM 67% | [5]; [17] 25% | [5]; at 50.0 µM 37.7% | [6]; at 1.2 µM 1% | [6]; at 3.7 µM 5% | [6]; [16] -13% | [6]; at 11.0 µM 14% | [6]; at 33.0 µM 65% | [6]; [17] 6% | [6]; at 50.0 µM 35.1% | [7]; at 1.2 µM -2% | [7]; at 3.7 µM -3% | [7]; at 11.0 µM 2% | [7]; at 33.0 µM 14% | [7]; at 100.0 µM 57% | [8]; [16] 7% | [8]; [17] 10% | [8]; at 50.0 µM 20.5% | [9]; at 1.2 µM -15% | [9]; at 3.7 µM -3% | [9]; at 11.0 µM 4% | [9]; at 33.0 µM 47% | [10]; [16] 8% | [10]; [17] 44% | [10]; at 50.0 µM -23.2% | [11]; at 1.2 µM 1% | [11]; at 3.7 µM 4% | [11]; [16] -13% | [11]; at 11.0 µM 12% | [11]; at 33.0 µM 53% | [11]; [17] 54% | [11]; at 50.0 µM 54.4% | [12]; at 1.2 µM -1% | [12]; at 3.7 µM -2% | [12]; at 11.0 µM 1% | [12]; at 33.0 µM 57% | [13]; at 1.2 µM -1% | [13]; at 3.7 µM 4% | [13]; at 11.0 µM 15% | [14]; [16] 2% | [14]; [17] 10% | [14]; at 50.0 µM 18.4% | [15]; at 1.2 µM 4% | [15]; at 3.7 µM 16% | [15]; at 11.0 µM 37%
active: [1]; at 33.0 µM 71% | [1]; at 100.0 µM 92% | [2]; at 100.0 µM 91% | [4]; at 100.0 µM 93% | [5]; at 100.0 µM 91% | [6]; at 100.0 µM 91% | [9]; at 100.0 µM 90% | [11]; at 100.0 µM 88% | [12]; at 100.0 µM 93% | [13]; at 33.0 µM 78% | [13]; at 100.0 µM 94% | [15]; at 33.0 µM 77% | [15]; at 100.0 µM 92%
